NRP1-CendR mod = alters CendR peptide binding to human NRP-1; O14786; actives 0.85% (n = 360,000); FAM-RPARPAR peptide binding to NRP-1, fluorescence polarization; inhibition, % at 25 µM;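 active means inhibition or corrected inhibition above about 18%, plus a signal ratio from 0.5 to 1.5, limit read from the data, passing the limit was not always enough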
ADAM10 inh = inhibitors of human ADAM10; O14672; recombinant ADAM10, EDANS/DABCYL FRET peptide cleavage, 3 h; inhibition, % at 7 µM; actives 0.62% (n = 370,000); AID 720582;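 active means inhibition above a per-campaign cutoff equal to the mean of compounds falling between control-based bounds plus 3 SD, cut at about 20% in these data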;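 further: 0% = DMSO wells while the 100% control is not disclosed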
ADAM17 inh = inhibitors of human ADAM17. P78536. recombinant ADAM17, EDANS/DABCYL FRET peptide cleavage. inhibition, % at 6.95 µM. actives 0.83% (n = 370,000). AID 720648;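 active means inhibition above the mean of compounds lying between control limits plus 3 SD, set per campaign, cut at about 8.5% in these data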;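 further: 0% = DMSO-only wells as the low control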
sPLA2-III inh = Inhibits HGIII-sPLA2 liposome hydrolysis, primary screen; AID 743126; actives 0.56% (n = 370,000); QFRET BODIPY PC-A2 liposome hydrolysis, fluorescence; inhibition, % at 12.2 µM;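 active means inhibition above mean plus 3 SD of compounds lying within the high and low control bounds, cut at about 19% in these data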;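 further: 0% = median of test compound wells and 100% = no enzyme DMSO wells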
proKLK7 act = activates the human kallikrein-7 zymogen; P49862; purified proKLK7, EDANS-DABCYL substrate fluorescence; 100% is mature enzyme control, 0% vehicle; activation, % at 7 µM; actives 0.9% (n = 370,000);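 active means activation above the mean of all tested compounds plus 3 SD, computed per campaign excluding outliers beyond control limits, cut at about 13% in these data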
Target sequence (P49862 whole entry, looked up): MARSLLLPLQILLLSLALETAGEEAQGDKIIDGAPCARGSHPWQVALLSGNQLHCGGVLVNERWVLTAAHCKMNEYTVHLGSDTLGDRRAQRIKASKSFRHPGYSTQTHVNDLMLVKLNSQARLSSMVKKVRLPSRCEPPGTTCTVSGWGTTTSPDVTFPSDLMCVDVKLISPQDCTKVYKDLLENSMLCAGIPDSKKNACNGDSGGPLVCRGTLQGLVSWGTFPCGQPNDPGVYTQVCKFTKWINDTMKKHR
ADAM10 confirm = confirmation of inhibitors of human ADAM10. actives 1% (n = 2,100). inhibition, % at 6.95 µM. shares compounds with ADAM10 inh. ADAM10 QFRET peptide cleavage, EDANS fluorescence;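 active means inhibition above about 20% chosen separately for each screening run, limit read from the data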;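 further: 0% = DMSO wells and 100% = marimastat wells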
ADAM17 ctr = counter-screen for ADAM10 exosite inhibitors: inhibitors of human ADAM17; shares compounds with ADAM10 inh; ADAM17 QFRET peptide cleavage, EDANS fluorescence; inhibition, % at 6.95 µM; actives 0.5% (n = 2,100);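 active means mean triplicate inhibition above the solvent-only control wells' mean plus 3 SD, cut at about 12% in these data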;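 further: 0% = DMSO wells and 100% = marimastat wells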
Numbers without * were called inactive; x = no result shown. Sampled rows, rich in hits. Any-hit rate of the full collection: about 3.4%.

SMILES	NRP1-CendR mod	ADAM10 inh	ADAM17 inh	sPLA2-III inh	proKLK7 act	ADAM10 confirm	ADAM17 ctr
O=C(COc1ccc(S(=O)(=O)Nc2ccccc2)cc1)NCc1ccccn1	-7	74*	-3	-7	0	-1	0
CCOc1ccc(-n2c(SCC(=O)Nc3ccc(S(=O)(=O)Nc4nccs4)cc3)nnc2-c2ccccc2)cc1	x	8	5	-37	0	x	x
c1coc(-c2ccnc3nc(-n4cccc4)nn23)c1	-8	-102	-40	0	0	x	x
C[C@]12C(=O)N(c3ccc(Br)cc3)C(=O)N1[C@@H]1c3ccccc3OC[C@@H]1[C@H]2c1ccccc1	-6	23*	8	-1	1	7	1
Cc1ccc(C2CCC3(CCC(=O)N3CCOC(=O)Nc3ccc(Br)cc3)CC2)cc1 (stereo not given)	x	1	0	4	1	x	x
Cc1cccc(Oc2cc(NC(=O)Cn3cnc([N+](=O)[O-])n3)cc([N+](=O)[O-])c2)c1	4	28*	8	-19	1	5	2
CC(=O)Nc1ccc(S(=O)(=O)Oc2ccccc2N2CCCCC2)cc1	-3	23*	8	-5	1	2	0
COc1ccc(Cl)cc1NC(=O)C(C)OC(=O)c1ccc(NS(=O)(=O)c2ccc3[nH]c(=O)[nH]c3c2)cc1 (stereo not given)	10	22*	7	-45	1	5	1
COc1cccc(-c2csc(NC(=O)Nc3ccccc3)n2)c1	5	25*	5	-33	0	7	2
O=C(COc1ccc(Cl)cc1Cl)NNC(=S)NC(=O)c1ccco1	-8	9	-1	-6	0	x	x
COc1ccc(-c2noc(-c3ccccc3C(=O)Nc3cccc(OC)c3)n2)cc1	-1	25*	7	-37	0	3	1
C=CC[C@@H](Cc1ccc(F)cc1)C(=O)OC[C@H]1CCCN1C(=O)[C@H](CC=C)CC(=O)N[C@H](CO)Cc1ccccc1	-11	4	3	-14	0	x	x
CN1C(=O)c2cc(NC(=O)Nc3ccccc3F)ccc2OC[C@H]2O[C@@H](CC(=O)NCc3ccc(-c4ccccc4)cc3)CC[C@@H]21	x	30*	-8	-31	0	22*	5
CCOC(=O)CCC(=O)Nc1cc(S(=O)(=O)N2CCOCC2)ccc1N1CCCCC1	3	22*	-1	-2	0	0	0
CC(=O)NC(c1ccc(F)c(F)c1)c1nc(-c2cccc(C(C)C)c2)cs1 (stereo not given)	1	20*	7	-18	0	3	2
Cc1ccc(S(=O)(=O)n2nc(OC(=O)c3ccccc3C)cc2N)cc1	-6	11	5	-15	0	x	x
O=C(CCn1c(=O)oc2ccccc21)N1CCN(C(c2ccccc2)c2ccccc2)CC1	1	27*	4	-17	1	3	2
O=C1OCCN1C(=O)[C@H]1[C@H](c2ccc([N+](=O)[O-])cc2)C(c2ccccc2)=NN1c1ccccc1	-16	24*	8	-18	0	7	3
CN1CCC(N[C@@H](Cc2ccccc2)C(=O)NCCCc2ccccc2)(C(=O)NCCc2c[nH]c3ccccc23)CC1	x	1	0	-56	x	x	x
C[C@@H]1CN([C@@H](C)CO)C(=O)c2ccccc2-c2ccccc2CO[C@@H]1CN(C)Cc1ccc(Cl)c(Cl)c1	x	22*	8	-12	-1	8	3
O=[N+]([O-])c1ccc(N/N=C\c2ccccc2OCc2ccccc2)cc1	-42	-12	-1	8	0	x	x
CCC[C@H]1[C@@H](NC(=O)C(c2ccccc2)c2ccccc2)CC[C@@]23CCCN2C(=O)CCC[C@@H]13	x	0	0	-22	x	x	x
Cc1ccc(OCCNc2ccc(S(=O)(=O)N3CCCC3)cn2)cc1	1	0	-2	-4	0	x	x
CS(=O)(=O)Nc1ccc(C(=O)Nc2ccccc2Cl)cc1	7	-4	-1	-2	0	x	x
CCN1Cc2nnn(Cc3ccccc3)c2-c2ccccc2S1(=O)=O	x	2	1	1	0	x	x
CCOC(=O)c1ccc(N/C(=N\S(=O)(=O)c2ccccc2C)c2ccccc2)cc1	1	21*	4	-34	0	2	1
COc1ccc(CNCC#Cc2ccc(C(F)(F)F)cc2)c(OC)c1	x	-5	-5	1	1	x	x
C[C@@H]1CN([C@@H](C)CO)C(=O)c2cccc(NC(=O)Nc3ccc(F)cc3)c2O[C@@H]1CN(C)Cc1ccc(Oc2ccccc2)cc1	-2	21*	4	-31	1	7	2

Bioassay records deposited in PubChem by several laboratories.
